Records with an inconclusive call do not appear. Values without a mark were called inactive. Active and inactive are the calls of the source. Calls come from the whole dose curve; as a rule, active = well fitted cell-killing curve with a large enough effect in the repeat runs; inconclusive = weak or mixed curves, or effect the other way; inactive = flat fitted curve, though single readings scatter.
% is set by controls: 0 for no effect and ±100 for the full control effect.

A short description of this assay: cAMP Responsive Elements (CRE) small molecule antagonists, cell-based qHTS assay: qHTS cell viability counter screen (AID 2060913). Note: nearly all actives have a fitted effect of over 40% in size. The following applies: CRE-bla HEK293T viability, CellTiter-Glo luminescence, 5 h; series mostly up to 92.4 µM; viability change, negative = cytotoxic: at the top concentration. An excerpt: U.S. Tox21 Program National Center for Advancing Translational Sciences [NCATS] Division of Preclinical Innovation [DPI] U.S. Environmental Protection Agency [EPA] National Institutes of Environmental Health Sciences [NIEHS] National Toxicology Program [NTP] U.S. Food and Drug Administration [FDA] Tox21 Assay Overview: CREB (cyclic-AMP Responsive Element Binding Protein) is a cellular transcription factor. It binds to certain DNA sequences called cAMP Responsive Elements (CRE) and regulates the transcription of the genes. […] This cell line can be used to find agonists/antagonists of the cyclic AMP signaling pathway. The activation of the report gene under culture conditions can be detected by fluorescence intensity. This cell line has been used to screen the Tox21 10K compound library to identify agonists that induce oxidative stress. The cytotoxicity of the Tox21 compound library against the CRE-bla cell line was tested in parallel by measuring the cell viability using CellTiter-Glo assay (Promega, Madison, WI) in the same wells.
Tox21 Assay Protocol Summary: CRE-bla Hek 293T cells were suspended in assay medium (DMEM containing 10% dialyzed FBS, 0.1 mM NEAA, 1 mM sodium pyruvate and 25 mM HEPES) and dispensed at 2,000 cells/4 uL /well into 1536-well black wall/clear bottom plates using a Multidrop Combi (ThermoFisher Scientific, Waltham, MA) dispenser. After the assay plates were incubated at 37 C/5% CO2 for 18 hrs, 23 nL of compounds dissolved in DMSO, positive controls or DMSO only was transferred to the assay plate by a pintool workstation (Kalypsys, San Diego, CA), followed by addition of 1 uL of 1.25uM NKH477 (0.25 uM as final concentration) in assay medium using a Flying Reagent Dispenser (Aurora Discovery, San Diego, CA). The plates were incubated at 37 C and 5% CO2 for 3 hrs. Then 1 uL of LiveBLAzer B/G FRET substrate (Invitrogen, Carlsbad, CA) was added to each well using Bioraptr Flying Reagent Dispenser (FRD, Aurora Discovery, San Diego, CA). The plates were incubated at room temperature for 2 h, then fluorescence intensities were measured using an Envision plate reader (PerkinElmer, Shelton, CT) at Excitation 405nm, Emission 460nm and 530nm. The % activity was determined from the ratio of 460nm/530nm. For cell viability readout that measures cytotoxicity, 4 uL /well of CellTiter-Glo reagent was added into the assay plates using Bioraptr FRD. After 30 min incubation at room temperature, the luminescence intensity in the assay plates was measured using a ViewLux (PerkinElmer, Shelton, CT) plate reader.
For orientation: qHTS replaces the single test concentration by a dilution series.
Regarding `Cc1cccc(C(=O)O)c1[N+](=O)[O-]`, the “viability change, negative = cytotoxic” value was -3.4%.

With `Nc1ccc(O)c(C(=O)O)c1`, the Potency entry is “inactive”.

As for `O=[N+]([O-])c1cccc(S(=O)(=O)O)c1`, the “viability change, negative = cytotoxic” value is -17.6%.

With `OCC(O)c1ccccc1` (stereo not given), the “viability change, negative = cytotoxic” value was -3.2%.

As for `CCCCOCCOCCOC(=O)CCCCC(=O)OCCOCCOCCCC`, the Potency result was “inactive”.

With `COc1cc(C(C)=O)ccc1OCCCN1CCC(c2noc3cc(F)ccc23)CC1`, the “viability change, negative = cytotoxic” value was -0.561% [at 42.5 µM].

On to `OCC1CCCO1` (stereo not given), for which the Potency result is “inactive”.

`COc1cc(C)ccc1C(C)C`: the “viability change, negative = cytotoxic” value is -3.95%.

Consider `c1ccc2c(CC3=NCCN3)cccc2c1`, for which the “viability change, negative = cytotoxic” value was -2.94% [at 42.5 µM].

For `c1ccc2sc(SSN3CCOCC3)nc2c1`, the Potency result was “inactive”.

`CCCCNc1ccccc1`: the “viability change, negative = cytotoxic” value is -3.34%.

Regarding `CCOCOCC`, the “viability change, negative = cytotoxic” value was 10.5%.

Regarding `Nc1ccc(C(=O)OCC(O)CO)cc1` (stereo not given), the “viability change, negative = cytotoxic” value was 0.231% [at 42.5 µM].

On to `CO[Si](CCCNCCNCCN)(OC)OC`, for which the “viability change, negative = cytotoxic” value was -0.241%.

As to `O=[N+]([O-])c1ccc(O)c2ncccc12`, the “viability change, negative = cytotoxic” value was 8.12% [at 42.5 µM].

For `CC(C(=O)O)c1ccc(-c2ccccc2)c(F)c1` (stereo not given), the “viability change, negative = cytotoxic” value is -5.31%.

Consider `CC1(C)O[C@H]2CC(=O)OC[C@]23[C@H]2CC[C@@]4(C)[C@H](c5ccoc5)OC(=O)[C@H]5O[C@]54[C@]2(C)C(=O)C[C@@H]13`, for which the “viability change, negative = cytotoxic” value is 0.583% [at 42.5 µM].

For `N[C@@H](Cc1cc(I)c(O)c(I)c1)C(=O)O`, the “viability change, negative = cytotoxic” value was -3.41% [at 42.5 µM].

On to `CCN1CCN(C(=O)N[C@@H](C(=O)N[C@@H]2C(=O)N3C(C(=O)O)=C(CSc4nnnn4C)CS[C@H]23)c2ccc(O)cc2)C(=O)C1=O`, for which the “viability change, negative = cytotoxic” value was 0.171% [at 42.5 µM].

With `C=CC(C)(CCC=C(C)C)OC(=O)CC` (stereo not given), the “viability change, negative = cytotoxic” value was 13.3%.

`NC(=O)N[C@@H](CCC(=O)O)C(=O)O`: the “viability change, negative = cytotoxic” value was -0.258% [at 42.5 µM].

For the compound `CCN(CC)CCCC(C)Nc1c2ccc(Cl)cc2nc2ccc(OC)cc12` (stereo not given), the “viability change, negative = cytotoxic” value was -5.9% [at 42.5 µM].

Regarding `COP(=O)(OC)OC(c1ccc(Cl)cc1)P(=O)(OC)OC` (stereo not given), the “viability change, negative = cytotoxic” value was 5.8% [at 42.5 µM].

For `CCCCNc1ccc(C(=O)OCCOCCOCCOCCOCCOCCOCCOCCOCCOC)cc1`, the “viability change, negative = cytotoxic” value was -0.903% [at 42.5 µM].

Take `Cc1cc(C)c(N=Nc2c(O)c(S(=O)(=O)O)cc3cc(S(=O)(=O)O)ccc23)cc1C`: the viability change, negative = cytotoxic was 13% [at 8.39 µM].

In the case of `Nc1ncnc2c1ncn2[C@@H]1O[C@H](COP(=O)(O)O)[C@@H](O)[C@H]1O`, the “viability change, negative = cytotoxic” value was 10.5% [at 42.5 µM].

Regarding `CCCCCC1=CCCC1=O`, the Potency entry is “inactive”.

Regarding `CCC(CO)(CO)COCC(CC)(CO)CO`, the “viability change, negative = cytotoxic” value was 1.65%.

As for `O=C(O)c1c(O)c(-c2ccccc2)nc2ccccc12`, the “viability change, negative = cytotoxic” value is -6.11% [at 42.5 µM].

As for `CCCCCCC(CCCCCCCCCCC(=O)OCC(COC(C)=O)OC(C)=O)OC(C)=O` (stereo not given), the “viability change, negative = cytotoxic” value was 4.53% [at 42.5 µM].

Regarding `O=c1[nH]ncc2ccccc12`, the “viability change, negative = cytotoxic” value was 4.96%.

For `Nc1ccc(F)c([N+](=O)[O-])c1`, the “viability change, negative = cytotoxic” value was 16%.

For `CC(C)(O)CCc1ccccc1`, the “viability change, negative = cytotoxic” value was -2.48%.

In the case of `O=c1[nH]c2cc(C(F)(F)F)c(N3CCOCC3)cc2n(CP(=O)(O)O)c1=O`, the “viability change, negative = cytotoxic” value is 2.41% [at 42.5 µM].

Turning to `O=C=Nc1ccc(Cc2ccc(N=C=O)cc2)cc1`, the Potency entry was “inactive”.

With `O=C(OCc1ccccc1)C(=O)OCc1ccccc1`, the “viability change, negative = cytotoxic” value is 2.36%.

As for `COc1ccc(C)cc1N`, the Potency entry is “inactive”.

`C=CC(=O)OCCCCCCCC`: the “viability change, negative = cytotoxic” value was -0.211%.

For `Nc1c(Br)cc([N+](=O)[O-])cc1Br`, the “viability change, negative = cytotoxic” value was -14.6%.

Regarding `CC(S)C(=O)NCC(=O)O` (stereo not given), the “viability change, negative = cytotoxic” value was 5.94% [at 42.5 µM].

These data come from PubChem BioAssay (Tox21).
